This is one part of a sample in which hits are shown more often than they occur.
Pf Dd2 growth: qHTS Primary assay for Inhibitors of Plasmodium falciparum Dd2 growth in vitro; actives 4.3% (n = 120,000); AID 1347417, 2020; Potency, µM (highest dose often 28.9 µM), actives largely listed as inhibitors; P. falciparum Dd2 growth, SYBR Green, 72 h; active means well fitted inhibition curve with a large enough effect; further: nearly all actives have a fitted effect of over 65% in size
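Infected erythrocytes (Dd2, 0.3% parasitemia, 2.5% hematocrit final) are added to compound in RPMI-1640/Albumax II medium, grown 72 h at 37C in low oxygen, then lysed with saponin/Triton-X containing SYBR Green and read by fluorescence.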
Large screens that a line does not name were inactive.

Cc1cccn2c(Nc3ccccc3)c(-c3ccc(N4CCOCC4)cc3)nc12	none
COc1ccccc1/C=C/CN1CCCC(CNC(=O)COc2ccccc2OC)C1 (stereo not drawn)	Pf Dd2 growth 7.9µM
CCOC(=O)c1[nH]c2c(c1Cc1ccccc1)C(=O)CC(c1ccc(OC)cc1)C2 (stereo not drawn)	Pf Dd2 growth 11µM
COC(=O)c1ccccc1NC(=O)C1(c2cccs2)CCOCC1	none
Cc1ccc(-c2noc([C@@H]3Cc4nc[nH]c4CN3Cc3ccccc3)n2)cc1	Pf Dd2 growth 10µM
CCc1ccc(NC(=O)[C@H](Cc2ccccc2)N2Cc3ccccc3C2=O)cc1	none
O=C(O)CCn1ncc2cc(OCC3CCN(c4nccc(C(F)(F)F)n4)CC3)ccc21	none
CN(CCc1ccccn1)C(=O)CN1CC2CC(C1)[C@H]1CCCC(=O)N1C2 (stereo partly drawn)	none
CCOc1ccc(-c2nc(C3CC(=O)N(c4ccc(F)cc4)C3)no2)cc1OCC (stereo not drawn)	none
COc1cccc(Nc2sc(C(=O)c3ccc(F)cc3)c(N)c2C(=O)NCc2ccc(Cl)cc2)c1	none
CCN(CC)Cc1nc(C2(O)CCN(C)CC2)cs1	none
Cc1ccc(Cc2c(C)nc3nc(SCC(=O)NC(C)c4ccccc4)nn3c2C)cc1 (stereo not drawn)	none
CC(C)c1nncn1C1CCN(S(=O)(=O)c2ccccc2Cl)CC1	none
O=C(CC1COCCN1)N(CCc1c[nH]c2ccccc12)C1CCCCC1 (stereo not drawn)	Pf Dd2 growth 8.9µM
O=C(Cc1ccc(F)c(F)c1F)N[C@@H]1CCNC[C@H]1O	none
O=C(NC1(C(F)(F)F)NC(=O)N(CCc2ccccc2)C1=O)c1ccccc1Cl (stereo not drawn)	none
O=C1CN(C(=O)COc2ccc(Cl)cc2)C(c2ccc(F)cc2)c2cc(Cl)ccc2N1 (stereo not drawn)	Pf Dd2 growth 10µM
O=C(O)CCCC(=O)N1Cc2ccccc2CC2(CCCN(Cc3ccccc3)C2)C1 (stereo not drawn)	none
CN(Cc1ccccc1)Cc1cn([C@H]2CO[C@H]3[C@@H]2OC[C@@H]3NC(=O)c2ccc(N(C)C)cc2)nn1	none
CCn1ccc(C(=O)N2c3ccccc3CC2c2nc(C(C)C)no2)n1 (stereo not drawn)	none
COc1ccc(NC(=O)c2c(-c3cnn(C)c3NCc3ccccc3)noc2C)cc1	none
COc1ccc(CNC(=O)C(=O)Nc2cc(Cl)ccc2OC)cc1	none
Cc1cccc(O[C@H]2COCCN(C(=O)c3cc(C)nn3C)C2)n1	none
CC(C)c1noc(C2CCCN(C(=O)Nc3ccccc3F)CCC(=O)NCC2)n1 (stereo not drawn)	none
COc1ccc(Cn2c(SCc3ccc(C(=O)NCCc4ccccc4)cc3)nc3cccnc32)cc1	Pf Dd2 growth 13µM
COc1ccc(CN2CCCC3(C2)C(=NC2CCCCC2)NC(=O)N3c2cccc(OC)c2)cc1 (stereo not drawn)	Pf Dd2 growth 8.9µM
CN(C)c1ccc(C(=O)NC[C@H]2O[C@@H](CC(=O)N3CCN(c4ccccc4)CC3)[C@H](O)[C@@H]2O)cc1	none
CN1C(=O)CC(C(=O)O)C12CCN(Cc1ccc3c(c1)OCCO3)CC2 (stereo not drawn)	none
CCc1cccc2c(C(CC(=O)NCc3ccco3)c3cccc([N+](=O)[O-])c3)c[nH]c12 (stereo not drawn)	none
COC(=O)c1ccc2c(c1)N(Cc1cc(C)ccc1C)C(=O)c1ccccc1S2	none
O=C(c1ccc2c(c1)OCCO2)N(Cc1cccnc1)c1nc2ccc(Cl)cc2s1	none
COc1ccc(Cn2ccn(Cc3cccc(C)c3)c(=O)c2=O)cc1	none
COc1cc2nc(SCC(=O)Nc3cccc(C)c3)n3nc(CCn4c(C)nc5ccccc54)nc3c2cc1OC	Pf Dd2 growth 2.2µM
COC(=O)CNC(=O)c1nc(-c2ccc(Cl)cc2)c2ccccn12	none
COc1ccc2nc(C[C@@H]3C[C@@H](C(C)C)[C@H](CNC(=O)COCC(=O)O)C=C3C)[nH]c2c1	none
Cc1ccsc1C(=O)N1CCC(CCC(=O)N2CCC(Cc3ccccc3)CC2)CC1	none
CCOc1ccc(Nc2nc3ccccc3n3c(CC)nnc23)cc1	none
CN(CCc1ccccc1)C(=O)c1cc2c(s1)CCN(C(=O)c1ccc(Cl)cc1)C2	none
COc1ccc(C2Cn3cnc(C(=O)N4CCC(C(=O)Nc5cccc(C)c5)CC4)c3CO2)cc1 (stereo not drawn)	none
CN1C[C@@H](NC(=O)COc2ccccc2)C[C@H]1c1nc(-c2ccc(Cl)cc2)no1	none
O=C(Nc1ccc2c(N3CCCC3)ncnc2c1)c1cc(F)ccc1F	Pf Dd2 growth 3.2µM
Cc1cccc(C(=O)NCc2nnc3cc(-c4nc(C(C)C)no4)ccn23)c1	Pf Dd2 growth 10µM
O=C(CC1CCN(C(=O)NC2CCCCC2)C1)NCc1ccccc1 (stereo not drawn)	none
COc1ccc(CCN2CC(C(=O)NCCc3ccc(C)cc3)CC2=O)cc1OC (stereo not drawn)	none
Cc1cccc(-c2noc(CCC(=O)N3CCc4c(nc(C)[nH]c4=O)C3)n2)c1	none
NCc1cccc(-c2ccccn2)c1	none
CCS(=O)(=O)Nc1ccc(C2(C(=O)NCc3ccc(F)cc3F)CCCCC2)cc1	none
CCc1cc(N2CCC(NCCc3cccc(Cl)c3)CC2)nc(C)n1	Pf Dd2 growth 11µM
CC1=C[C@@H](CN2CCN(c3ncccn3)CC2)[C@H](C(C)C)C[C@H]1Cc1nnc(COc2ccc(F)cc2)o1	Pf Dd2 growth 0.89µM
Cc1cc2nn(-c3ccc(F)cc3)nc2cc1NC(=O)c1cc(Cl)ccc1Cl	none
COc1ccc2[nH]c3c(c2c1)CCN(C)C31CCN(C(=O)C2CCCC2)CC1	none
CCn1c2ccccc2c2nnc(N3CCN(c4cccc(Cl)c4)CC3)nc21	none
COC(=O)c1scc(-c2ccc(C)cc2)c1S(=O)(=O)N1CCN(c2ccc(C)cc2C)CC1	none
O=C(Nc1ccc(Cl)cc1)N1CCC2(C1)C(=O)N(CCc1ccccc1)c1ccccc12 (stereo not drawn)	Pf Dd2 growth 4.47µM
CC(=O)N1Cc2ccccc2CC2(CCCN(Cc3ccc(O)cc3)C2)C1 (stereo not drawn)	none
Cc1ccc(NC(=O)c2ccc(CN3CC(=O)N4CCCCC4C3=O)cc2)cc1 (stereo not drawn)	none
O=C1NC2(CCN(CC3CCCCC3)CC2)COc2ccccc21	Pf Dd2 growth 10µM
O=C(COc1ccccc1Cl)Nc1ccc2oc(-c3ccccc3F)nc2c1	none
CCOCCCNC(=O)N1CCOc2ccc(CN3CCc4ccccc4C3)cc2C1	none
CCN1CCN(C(c2ccccc2)c2c(O)cc(C)n(Cc3ccco3)c2=O)CC1 (stereo not drawn)	none
CCc1nnc(CN2CC[C@@H]3[C@@H](CCC(=O)N3CCc3ccccc3)C2)o1	none
Cc1ccc(C(=O)N2CCc3sc(C(=O)NCc4ccc(C)o4)cc3C2)cc1	Pf Dd2 growth 11µM
Cc1ccc(S(=O)(=O)c2nc(S(=O)(=O)c3ccc(C)cc3)c(NC(C)C)s2)cc1	none
Cn1cnc(S(=O)(=O)N2CCCC(Cn3cnc4cccnc43)C2)c1 (stereo not drawn)	none
COc1ccc(-c2nn(-c3ccccc3C)cc2CN2C[C@@H](C)O[C@@H](C)C2)cc1F	Pf Dd2 growth 10µM
c1cncc(-c2ccnc(N3CCCOC(Cn4cccn4)C3)n2)c1 (stereo not drawn)	none
CCCCSc1nc(-c2cccc(OC)c2)nc2c1Cc1c(CO)cnc(C)c1O2	none
O=C(Nc1cnc(-c2ccc(F)cc2)nc1)c1ccco1	none

Screening data as filed in PubChem BioAssay.
